Reference: PubChem BioAssay (EPA / NIEHS)
Inconclusive results are not listed. Calls of active or inactive are those of the source. How the source made its calls, unless noted: active means hit-call score of the fitted dose curve at least 0.9, where 1 is the maximum; inactive means score below 0.9.

How the values were obtained:
[1] = biological target: Paired box protein Pax-6 (Homo sapiens) (UniProt P26367); assay: ATG_Pax6_CIS: Attagene CIS-FACTORIAL HepG2 Assay for human Paired Box 6 (PAX6) (AID 2282956); details: HepG2 CIS-FACTORIAL PAX6 reporter transcription, RNA readout; actives raise or lower the signal
In short: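 HepG2 cells transiently transfected with cis-promoter-driven multiplexed reporter units sensing endogenous transcription factor activity; 24 h chemical exposure. Reporter mRNA quantified by RT-PCR, 6-FAM labelling, HpaI digestion and capillary electrophoresis; bidirectional fit versus DMSO baseline.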

[2] = ATG_PXRE_CIS: Attagene CIS-FACTORIAL HepG2 Assay for human Pregnane X Receptor Element (PXRE) (AID 2282957); details: HepG2 Attagene CIS-FACTORIAL PXRE reporter, mRNA; actives raise or lower the signal
In short: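 HepG2 cells transiently transfected with cis-element-driven multiplexed reporter units; after 24 h chemical exposure, reporter mRNA measured by RT-PCR, 6-FAM labelling, HpaI digestion and capillary electrophoresis. Bidirectional fitting relative to DMSO.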

[3] = ATG_PPRE_CIS: Attagene CIS-FACTORIAL HepG2 Assay for human Peroxisome Proliferator-activated Response Element (PPRE) (AID 2282958); details: HepG2 PPRE cis-element reporter, Attagene transcription factor profiling; actives raise or lower the signal
In short: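 In this cell-based multiplex, a PPRE cis element drives a reporter sequence in transiently transfected HepG2 cells. Following 24 h treatment, labeled cDNA amplicons are sized and quantified by capillary electrophoresis, with DMSO defining baseline.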

[4] = ATG_Sox_CIS: Attagene CIS-FACTORIAL HepG2 Assay for human SRY-box transcription factor (SOX) (AID 2282960); details: HepG2 Attagene cis-factorial SOX reporter, mRNA; actives raise or lower the signal
In short: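 Measures mRNA induction of a SOX1-associated reporter in HepG2 after 24 h dosing. Fluorescently labelled RT-PCR fragments are separated by capillary electrophoresis, and gain or loss relative to DMSO control is fitted.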

[5] = ATG_SREBP_CIS: Attagene CIS-FACTORIAL HepG2 Assay for human Sterol Regulatory Element Binding (SREBP) (AID 2282962); details: HepG2 Attagene cis-factorial SREBP reporter, mRNA; actives raise or lower the signal
In short: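 HepG2 cells transiently transfected with multiplexed cis-promoter reporter units sensing endogenous transcription factors; reporter mRNA measured 24 h after dosing by RT-PCR, 6-FAM labeling, HpaI digestion and capillary electrophoresis. Bidirectional fit versus DMSO.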

[6] = biological target: Signal transducer and activator of transcription 3 (Homo sapiens) (UniProt P40763); assay: ATG_STAT3_CIS: Attagene CIS-FACTORIAL HepG2 Assay for human Signal Transducer and Activator of Transcription 3 (STAT3) (AID 2282963); details: HepG2, Attagene cis-factorial STAT3 reporter transcription; actives raise or lower the signal
In short: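 HepG2 cells transiently transfected with cis-element-driven multiple reporter transcription units; after 24 h chemical exposure, reporter mRNA measured by RT-PCR, 6-FAM primer-extension labelling, HpaI digestion and capillary electrophoresis. Bidirectional fitting versus DMSO baseline.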

[7] = ATG_TA_CIS: Attagene CIS-FACTORIAL HepG2 Assay for human TA Basal Promoter (AID 2282964); details: HepG2 Attagene CIS-factorial TA basal promoter reporter; actives raise or lower the signal
In short: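 Multiplexed mRNA reporter assay, HepG2, 24 h. Reporter cDNA amplified, 6-FAM primer-extended, HpaI-cut, CE-sized; DMSO = negative control and baseline.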

[8] = ATG_TCF_b_cat_CIS: Attagene CIS-FACTORIAL HepG2 Assay for human T-Cell-Factor with beta-catenin (TCF/b-cat) (AID 2282965); details: HepG2 TCF/beta-catenin cis-reporter transcription, actives raise or lower the signal
In short: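 HepG2 cells transiently transfected with multiple cis-promoter-regulated reporter transcription units, so endogenous transcription factor activity is measured. Reporter mRNA read 24 hours after dosing by RT-PCR, fluorescent labelling and capillary electrophoresis; bidirectional fitting against DMSO.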

[9] = ATG_TAL_CIS: Attagene CIS-FACTORIAL HepG2 Assay for human TAL Basal Promoter (AID 2282966); details: HepG2 Attagene cis-factorial TAL promoter reporter; actives raise or lower the signal;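 further: background control endpoint measuring basal TAL promoter reporter mRNA not a specific factor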
In short: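 HepG2 cells transiently transfected with multiplexed cis-promoter reporter units, dosed 24 h. Reporter mRNA quantified by RT-PCR, 6-FAM labelling, HpaI digestion and capillary electrophoresis; TAL basal promoter serves as background control, fitted bidirectionally versus DMSO.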

[10] = ATG_TGFb_CIS: Attagene CIS-FACTORIAL HepG2 Assay for human Transforming Growth Factor (TGF) (AID 2282967); details: HepG2 Attagene CIS TGFb reporter, mRNA transcription; actives raise or lower the signal
In short: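 Transcript-level reporter readout: HepG2 transfectants, 24 h exposure, RNA to cDNA, reporter-specific PCR, fluorescent primer extension, capillary sizing against ROX standards. Gain- or loss-of-signal relative to DMSO.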

[11] = ATG_VDRE_CIS: Attagene CIS-FACTORIAL HepG2 Assay for human Vitamin D Receptor Element (VDRE) (AID 2282968); details: HepG2 VDRE cis-reporter transcription, actives raise or lower the signal
In short: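 HepG2 cells transiently transfected with cis-element reporter units, dosed 24 h; reporter mRNA measured by RT-PCR, 6-FAM labeling, HpaI digestion and capillary electrophoresis. Activity fitted bidirectionally against DMSO baseline.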

[12] = biological target: Estrogen receptor (Homo sapiens) (UniProt P03372); assay: ATG_ERa_TRANS: Attagene TRANS-FACTORIAL HepG2 Assay for human Estrogen Receptor alpha (ERa) (AID 2282970; active means hit-call score of the fitted dose curve at least 0.9, where 1 is the maximum); details: HepG2 Attagene TRANS ERa GAL4 reporter, mRNA
In short: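 HepG2 cells transiently transfected with multiplexed GAL4-UAS reporter units read out chimeric NR-Gal4 activity. After 24 h compound exposure, reporter mRNA was quantified by RT-PCR, 6-FAM labeling, HpaI digestion and capillary electrophoresis, relative to DMSO.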

[13] = biological target: X-box-binding protein 1 (Homo sapiens) (UniProt P17861); assay: ATG_Xbp1_CIS: Attagene CIS-FACTORIAL HepG2 Assay for human X-box Binding Protein 1 (XBP1) (AID 2282972); details: HepG2 XBP1 cis-element reporter, Attagene multiplex; actives raise or lower the signal
In short: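 HepG2 cells transiently transfected with multiple cis-element reporter units report endogenous TF activity; 24 h exposure, then reporter mRNA measured by RT-PCR, 6-FAM labelling, HpaI digestion and capillary electrophoresis. Bidirectional fitting versus DMSO.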

[14] = ATG_M_19_TRANS: Attagene TRANS-FACTORIAL HepG2 Assay for M19 Transcription Factor (Internal Marker) (AID 2282974; active means hit-call score of the fitted dose curve at least 0.9, where 1 is the maximum); details: HepG2 Attagene TRANS-FACTORIAL M19 internal marker reporter
In short: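 Reporter mRNA induction was measured in transfected HepG2 cells 24 h after dosing. Endpoint fitted upward relative to DMSO and serves as a background control within the multiplexed TRANS panel.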

[15] = ATG_RORE_CIS: Attagene CIS-FACTORIAL HepG2 Assay for human RAR-related Orphan Receptor Element (RORE) (AID 2282959); details: HepG2 Attagene cis-factorial RORE reporter, mRNA; actives raise or lower the signal
In short: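 Endogenous factor activity at a cis response element is read as reporter transcript levels in HepG2 cells, 24 h post-dose. Transcripts are quantified by RT-PCR with capillary electrophoresis, and data fitted in both directions against DMSO.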

[16] = biological target: Transcription factor Sp1 (Homo sapiens) (UniProt P08047); assay: ATG_Sp1_CIS: Attagene CIS-FACTORIAL HepG2 Assay for human Specificity Protein 1 (Sp1) (AID 2282961); details: HepG2 Sp1 cis-reporter transcription, actives raise or lower the signal
In short: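 Cells: HepG2, transiently transfected with cis-regulated multiplexed reporters. Exposure: 24 h. Detection: reporter transcripts amplified, fluorescently labeled, restriction-digested and sized by capillary electrophoresis. Analysis: bidirectional fit relative to DMSO.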

[17] = ATG_GAL4_TRANS: Attagene TRANS-FACTORIAL HepG2 Assay for GAL4 (Internal Marker) (AID 2282976; active means hit-call score of the fitted dose curve at least 0.9, where 1 is the maximum); details: HepG2 Attagene TRANS GAL4 internal marker reporter
In short: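 Background-control readout: GAL4-UAS reporter transcript in transiently transfected HepG2 cells after 24 h compound exposure. Measured by RT-PCR, 6-FAM primer extension, HpaI digest and capillary electrophoresis; gain-of-signal fit versus DMSO.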

[18] = biological target: Steroid hormone receptor ERR1 (Homo sapiens) (UniProt P11474); assay: ATG_ERRa_TRANS: Attagene TRANS-FACTORIAL HepG2 Assay for human Estrogen-Related Receptor alpha (ERRa) (AID 2282971; active means hit-call score of the fitted dose curve at least 0.9, where 1 is the maximum); details: HepG2 Attagene TRANS reporter, ERRa transactivation
In short: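 HepG2 cells transiently transfected with GAL4-UAS reporter units and chimeric NR-Gal4 constructs; after 24 hour compound incubation, reporter mRNA quantified by RT-PCR, fluorescent labelling and capillary electrophoresis, gain of signal versus DMSO.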

Sequence of Paired box protein Pax-6 (Homo sapiens) (P26367 whole entry, looked up): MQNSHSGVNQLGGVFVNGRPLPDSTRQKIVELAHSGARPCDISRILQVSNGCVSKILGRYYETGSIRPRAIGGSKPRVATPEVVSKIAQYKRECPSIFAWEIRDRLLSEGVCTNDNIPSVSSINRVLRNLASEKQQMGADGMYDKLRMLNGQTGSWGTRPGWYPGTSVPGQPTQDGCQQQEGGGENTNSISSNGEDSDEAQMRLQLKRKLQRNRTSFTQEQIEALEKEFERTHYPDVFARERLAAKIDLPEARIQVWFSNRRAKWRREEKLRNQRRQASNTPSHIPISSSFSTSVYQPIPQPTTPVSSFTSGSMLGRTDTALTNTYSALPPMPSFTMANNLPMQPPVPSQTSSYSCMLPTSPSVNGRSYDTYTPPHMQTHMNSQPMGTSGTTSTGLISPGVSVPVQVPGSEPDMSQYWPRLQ
Sequence of X-box-binding protein 1 (Homo sapiens) (P17861 whole entry, looked up): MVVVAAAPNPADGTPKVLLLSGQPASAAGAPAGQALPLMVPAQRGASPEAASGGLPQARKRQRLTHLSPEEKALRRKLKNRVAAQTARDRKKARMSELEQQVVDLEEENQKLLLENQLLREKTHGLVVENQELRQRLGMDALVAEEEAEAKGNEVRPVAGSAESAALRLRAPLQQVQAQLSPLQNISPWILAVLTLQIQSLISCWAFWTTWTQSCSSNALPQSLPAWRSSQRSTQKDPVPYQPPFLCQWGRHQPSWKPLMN
Sequence of Transcription factor Sp1 (Homo sapiens) (P08047 whole entry, looked up): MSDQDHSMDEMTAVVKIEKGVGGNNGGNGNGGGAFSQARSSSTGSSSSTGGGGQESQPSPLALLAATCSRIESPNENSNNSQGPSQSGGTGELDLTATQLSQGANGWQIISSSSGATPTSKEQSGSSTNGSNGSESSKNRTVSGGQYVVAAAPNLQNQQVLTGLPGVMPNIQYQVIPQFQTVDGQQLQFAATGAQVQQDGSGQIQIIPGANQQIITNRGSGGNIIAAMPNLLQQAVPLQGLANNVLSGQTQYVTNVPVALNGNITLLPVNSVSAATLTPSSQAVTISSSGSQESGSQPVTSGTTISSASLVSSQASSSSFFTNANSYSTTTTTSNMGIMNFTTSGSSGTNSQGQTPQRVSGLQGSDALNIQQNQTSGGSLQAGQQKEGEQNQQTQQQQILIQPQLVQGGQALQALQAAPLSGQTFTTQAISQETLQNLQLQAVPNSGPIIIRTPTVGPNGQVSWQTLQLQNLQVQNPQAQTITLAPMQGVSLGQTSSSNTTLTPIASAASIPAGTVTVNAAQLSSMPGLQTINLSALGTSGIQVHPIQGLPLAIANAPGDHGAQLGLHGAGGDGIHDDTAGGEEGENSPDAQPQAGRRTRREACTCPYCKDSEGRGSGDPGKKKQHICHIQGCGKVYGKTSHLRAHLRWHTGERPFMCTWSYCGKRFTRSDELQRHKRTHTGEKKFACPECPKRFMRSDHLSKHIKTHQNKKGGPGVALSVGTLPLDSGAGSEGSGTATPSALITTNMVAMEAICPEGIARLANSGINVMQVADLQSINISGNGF
Sequence of Estrogen receptor (Homo sapiens) (P03372 whole entry, looked up, the tested form may be a part): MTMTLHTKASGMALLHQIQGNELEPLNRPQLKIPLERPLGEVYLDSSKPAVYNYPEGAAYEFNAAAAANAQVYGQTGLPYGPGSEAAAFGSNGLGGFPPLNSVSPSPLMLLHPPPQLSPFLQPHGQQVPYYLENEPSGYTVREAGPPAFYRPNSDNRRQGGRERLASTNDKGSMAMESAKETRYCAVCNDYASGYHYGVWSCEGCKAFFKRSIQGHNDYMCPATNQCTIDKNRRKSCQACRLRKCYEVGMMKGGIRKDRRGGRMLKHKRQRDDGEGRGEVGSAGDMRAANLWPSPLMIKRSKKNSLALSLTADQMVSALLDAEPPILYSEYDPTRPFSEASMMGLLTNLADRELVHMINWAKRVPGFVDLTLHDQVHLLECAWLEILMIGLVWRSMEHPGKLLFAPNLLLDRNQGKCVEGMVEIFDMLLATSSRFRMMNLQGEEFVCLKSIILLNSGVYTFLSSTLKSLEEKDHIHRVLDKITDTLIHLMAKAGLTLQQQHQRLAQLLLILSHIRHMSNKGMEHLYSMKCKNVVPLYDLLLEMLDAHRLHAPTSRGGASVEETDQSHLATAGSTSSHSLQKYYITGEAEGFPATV
Sequence of Signal transducer and activator of transcription 3 (Homo sapiens) (P40763 whole entry, looked up): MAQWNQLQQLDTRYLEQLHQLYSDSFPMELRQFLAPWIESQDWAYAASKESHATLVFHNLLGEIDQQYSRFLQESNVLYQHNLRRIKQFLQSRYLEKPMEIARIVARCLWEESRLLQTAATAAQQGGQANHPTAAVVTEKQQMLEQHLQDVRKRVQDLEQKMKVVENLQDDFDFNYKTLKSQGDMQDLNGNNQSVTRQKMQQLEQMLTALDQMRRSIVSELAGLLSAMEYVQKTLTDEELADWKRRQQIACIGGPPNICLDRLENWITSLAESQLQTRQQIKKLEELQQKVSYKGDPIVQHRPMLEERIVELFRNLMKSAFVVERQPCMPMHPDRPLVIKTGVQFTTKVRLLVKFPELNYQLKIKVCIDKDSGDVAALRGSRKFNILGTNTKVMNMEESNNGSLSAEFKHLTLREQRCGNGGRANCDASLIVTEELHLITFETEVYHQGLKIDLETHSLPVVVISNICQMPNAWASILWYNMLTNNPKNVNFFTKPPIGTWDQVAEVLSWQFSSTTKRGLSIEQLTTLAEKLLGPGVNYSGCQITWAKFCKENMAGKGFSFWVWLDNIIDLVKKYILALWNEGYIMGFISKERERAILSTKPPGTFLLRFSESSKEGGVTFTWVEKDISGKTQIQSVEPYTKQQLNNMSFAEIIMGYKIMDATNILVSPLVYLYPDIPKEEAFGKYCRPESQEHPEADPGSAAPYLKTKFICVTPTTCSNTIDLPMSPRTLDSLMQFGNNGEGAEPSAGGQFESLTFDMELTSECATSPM
Sequence of Steroid hormone receptor ERR1 (Homo sapiens) (P11474 whole entry, looked up, the tested form may be a part): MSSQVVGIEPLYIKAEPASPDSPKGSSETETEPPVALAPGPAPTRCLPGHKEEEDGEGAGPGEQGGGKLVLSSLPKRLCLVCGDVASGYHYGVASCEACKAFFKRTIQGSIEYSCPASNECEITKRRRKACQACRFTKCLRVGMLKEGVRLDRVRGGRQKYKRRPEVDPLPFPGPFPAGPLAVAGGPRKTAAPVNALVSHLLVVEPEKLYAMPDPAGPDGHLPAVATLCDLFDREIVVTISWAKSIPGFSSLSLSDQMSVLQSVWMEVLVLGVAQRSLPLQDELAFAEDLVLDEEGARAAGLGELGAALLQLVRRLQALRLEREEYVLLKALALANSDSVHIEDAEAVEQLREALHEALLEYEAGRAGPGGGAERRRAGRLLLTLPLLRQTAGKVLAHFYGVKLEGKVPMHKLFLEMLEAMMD

| Structure (SMILES) | outcome [1] | outcome [2] | outcome [3] | outcome [4] | outcome [5] | outcome [6] | outcome [7] | outcome [8] | outcome [9] | outcome [10] | outcome [11] | outcome [12] | outcome [13] | outcome [14] | AC50 [2] | outcome [15] | outcome [16] | outcome [17] | outcome [18] |
| --- | --- | --- | --- | --- | --- | --- | --- | --- | --- | --- | --- | --- | --- | --- | --- | --- | --- | --- | --- |
| O=C(O)c1cccc(Cl)n1 | inactive | inactive | inactive | inactive | inactive | inactive | inactive | inactive | inactive | inactive | inactive | inactive | inactive | inactive | – | – | – | – | – |
| CCC(=O)OC/C=C(\C)CCC=C(C)C | inactive | – | inactive | inactive | inactive | inactive | inactive | – | inactive | inactive | inactive | inactive | inactive | inactive | 44 µM (active) | inactive | inactive | inactive | – |
| O=S1(=O)CC=CC1 | inactive | inactive | inactive | inactive | inactive | inactive | inactive | – | inactive | inactive | inactive | – | inactive | inactive | – | inactive | inactive | inactive | – |
| CC1=CC[C@@H](C(C)(C)O)CC1 | inactive | inactive | inactive | inactive | inactive | inactive | inactive | inactive | inactive | inactive | inactive | inactive | inactive | – | – | – | inactive | – | – |
| CC/C=C\CCOC(=O)C(C)C | inactive | inactive | inactive | inactive | inactive | inactive | inactive | – | inactive | inactive | inactive | – | inactive | inactive | – | – | – | inactive | – |
| CCCC(O)C(CC)CO (stereo unspecified) | inactive | – | inactive | inactive | inactive | inactive | inactive | inactive | inactive | inactive | – | – | inactive | – | 47.6 µM (active) | inactive | inactive | – | – |
| FC(F)(F)c1ccc(Cl)c(Cl)c1 | inactive | – | inactive | inactive | inactive | inactive | inactive | inactive | inactive | inactive | inactive | – | – | inactive | 27.9 µM (active) | inactive | inactive | – | – |
| CC(C)C(=O)c1ccccc1 | inactive | inactive | inactive | inactive | inactive | inactive | – | inactive | inactive | – | – | – | – | inactive | – | inactive | inactive | inactive | inactive |
| c1ccc2scnc2c1 | inactive | – | inactive | inactive | inactive | inactive | inactive | – | inactive | inactive | inactive | – | inactive | – | 55.6 µM (active) | inactive | inactive | inactive | – |
| CC(=O)CCc1ccc(O)cc1 | inactive | inactive | inactive | inactive | inactive | inactive | inactive | inactive | inactive | inactive | inactive | – | inactive | inactive | – | inactive | – | inactive | – |
